Results as given in the supplement of paper PMC10849652.
Of roughly 8,800 targets only a part is listed; those with a hit were picked by preference. About 0.5% of all pairs of compound and target were hits.

How the values were obtained:
Assay in all cases: log2 fold change, soluble protein after heating vs DMSO (PISA); higher = thermal stabilisation; K562 lysate, 10 uM; active = over 0.2 and 3.5 SD of the protein, either way, in both replicates (recomputed)
[1] = compound: C1=CC=C(C=C1)[C@H](COC2=CC3=C(C=C2)NC(=O)N3)NC(=O)C4=CC=CN(C4=O)CC5=CC(=C(C=C5)F)F
Summary of the method: (§1)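 To prepare the extract, K562 pellets were dounce-homogenised in PBS pH 7.4 with 1 mM MgCl2, giving crude material at 1 mg/mL protein. This was treated with 10 μM compound for 30 min, then heated in aliquots for 3 min over 48°C-58°C before pooling and addition of NP-40 to 0.5% at 4°C. Centrifugation at 21,000xg for 90 min left soluble protein in the supernatant, which TMTpro 16plex LC-MS/MS quantified with equalised channel sums. Results are log-two fold changes in thermal stability compared with solvent controls, from duplicates.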

[2] = compound: CC1=C(SC2=C1C(=N[C@H](C3=NN=C(N32)C)CC(=O)N)C4=CC=C(C=C4)Cl)C
Summary of the method: as §1

[3] = compound: CC1=C2C(=CC=C1)N=C(N(C2=O)C3=CC=CC=C3C)CN4C=NC5=C(N=CN=C54)N
Summary of the method: as §1

[4] = compound: Cc1sc2c(c1C)C(c1ccc(Cl)cc1)=N[C@@H](CC(=O)OC(C)(C)C)c1nnc(C)n1-2
Summary of the method: as §1

[5] = compound: c1ccc([C@@H]2C[C@H]2NC2CCNCC2)cc1
Summary of the method: as §1

Measured: log2 fold change

SLC20A1 (UniProt Q8WUM9)
inactive: [1] 0.071 | [2] -0.048 | [3] 0.007 | [4] -0.046 | [5] 0.024

SSNA1 (UniProt O43805)
Chain of UniProt O43805 (O43805 whole entry, looked up): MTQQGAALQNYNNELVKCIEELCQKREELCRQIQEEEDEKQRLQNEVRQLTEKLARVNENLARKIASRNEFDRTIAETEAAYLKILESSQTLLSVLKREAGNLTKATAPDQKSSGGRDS
inactive: [1] 0.034 | [2] -0.038 | [3] 0.009 | [4] -0.129 | [5] -0.075

TARDBP (UniProt Q13148)
Chain of UniProt Q13148 (Q13148 whole entry, looked up): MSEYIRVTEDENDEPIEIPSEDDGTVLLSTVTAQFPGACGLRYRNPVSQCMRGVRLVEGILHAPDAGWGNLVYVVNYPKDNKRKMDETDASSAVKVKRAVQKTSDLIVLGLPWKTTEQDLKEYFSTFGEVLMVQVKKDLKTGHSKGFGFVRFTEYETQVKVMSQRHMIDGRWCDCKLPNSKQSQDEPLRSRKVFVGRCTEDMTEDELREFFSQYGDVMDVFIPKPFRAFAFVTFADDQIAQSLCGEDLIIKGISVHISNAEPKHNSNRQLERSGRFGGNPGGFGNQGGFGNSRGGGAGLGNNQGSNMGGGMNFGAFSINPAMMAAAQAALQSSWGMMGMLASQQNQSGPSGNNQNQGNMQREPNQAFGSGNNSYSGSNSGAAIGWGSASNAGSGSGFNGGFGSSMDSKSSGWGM
inactive: [1] -0.094 | [2] -0.012 | [3] 0.067 | [4] -0.145 | [5] -0.041

SNCA (UniProt P37840)
inactive: [1] 0.211 | [2] 0 | [3] -0.009 | [4] 0.211 | [5] -0.077

SP1 (UniProt P08047)
Chain of UniProt P08047 (P08047 whole entry, looked up): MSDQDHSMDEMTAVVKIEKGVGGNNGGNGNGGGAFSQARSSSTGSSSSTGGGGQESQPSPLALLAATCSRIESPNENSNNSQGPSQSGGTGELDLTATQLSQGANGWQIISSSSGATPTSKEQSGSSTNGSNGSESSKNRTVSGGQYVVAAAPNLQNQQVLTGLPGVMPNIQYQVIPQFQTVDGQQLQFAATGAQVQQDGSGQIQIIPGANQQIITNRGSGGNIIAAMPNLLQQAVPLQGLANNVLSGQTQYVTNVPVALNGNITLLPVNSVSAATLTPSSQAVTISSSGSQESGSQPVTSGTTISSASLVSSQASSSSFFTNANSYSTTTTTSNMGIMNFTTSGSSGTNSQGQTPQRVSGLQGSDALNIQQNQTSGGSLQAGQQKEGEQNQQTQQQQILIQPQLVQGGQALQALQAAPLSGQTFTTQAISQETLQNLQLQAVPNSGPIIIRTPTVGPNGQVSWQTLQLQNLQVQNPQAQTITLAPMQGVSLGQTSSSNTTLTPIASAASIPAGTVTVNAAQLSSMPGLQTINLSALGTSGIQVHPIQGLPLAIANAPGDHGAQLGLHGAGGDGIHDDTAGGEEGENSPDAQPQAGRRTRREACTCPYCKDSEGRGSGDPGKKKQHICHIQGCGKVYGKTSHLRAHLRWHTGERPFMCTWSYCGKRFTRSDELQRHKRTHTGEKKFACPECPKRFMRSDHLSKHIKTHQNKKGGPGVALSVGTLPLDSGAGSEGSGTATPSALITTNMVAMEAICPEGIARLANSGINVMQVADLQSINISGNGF
inactive: [1] 0.007 | [2] 0.042 | [3] 0.001 | [4] 0.038 | [5] 0

STK26 (UniProt Q9P289)
Chain of UniProt Q9P289 (Q9P289 whole entry, looked up): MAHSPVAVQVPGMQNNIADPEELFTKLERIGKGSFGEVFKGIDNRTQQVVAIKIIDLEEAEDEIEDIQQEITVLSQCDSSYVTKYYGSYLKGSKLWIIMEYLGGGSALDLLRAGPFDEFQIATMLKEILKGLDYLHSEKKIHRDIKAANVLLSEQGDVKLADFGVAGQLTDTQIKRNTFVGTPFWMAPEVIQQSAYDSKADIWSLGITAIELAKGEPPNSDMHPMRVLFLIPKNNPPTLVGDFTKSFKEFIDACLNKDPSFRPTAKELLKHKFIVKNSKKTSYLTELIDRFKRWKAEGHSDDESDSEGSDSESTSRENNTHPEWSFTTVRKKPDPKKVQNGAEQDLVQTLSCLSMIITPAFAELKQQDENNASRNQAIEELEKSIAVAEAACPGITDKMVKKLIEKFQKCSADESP
inactive: [1] -0.015 | [2] -0.015 | [3] 0.008 | [4] -0.015 | [5] 0.02

STOML2 (UniProt Q9UJZ1)
inactive: [1] -0.008 | [2] 0.004 | [3] -0.027 | [4] -0.025 | [5] -0.008

SLC25A17 (UniProt O43808)
Chain of UniProt O43808 (O43808 whole entry, looked up): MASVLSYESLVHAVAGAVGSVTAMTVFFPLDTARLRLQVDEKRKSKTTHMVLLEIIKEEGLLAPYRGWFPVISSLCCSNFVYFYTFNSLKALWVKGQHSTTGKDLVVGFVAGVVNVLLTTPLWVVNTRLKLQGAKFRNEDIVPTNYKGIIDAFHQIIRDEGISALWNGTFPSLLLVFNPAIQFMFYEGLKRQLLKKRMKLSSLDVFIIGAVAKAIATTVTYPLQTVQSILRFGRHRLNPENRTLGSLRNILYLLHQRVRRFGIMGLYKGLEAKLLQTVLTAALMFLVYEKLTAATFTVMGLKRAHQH
inactive: [1] -0.014 | [2] 0.007 | [3] -0.024 | [4] -0.096 | [5] -0.163

SLU7 (UniProt O95391)
inactive: [1] -0.015 | [2] 0.041 | [3] 0.045 | [4] -0.028 | [5] -0.16

SNRPF (UniProt P62306)
inactive: [1] 0.04 | [2] -0.084 | [3] -0.12 | [4] -0.103 | [5] -0.206

SSB (UniProt P05455)
inactive: [1] -0.004 | [2] 0.015 | [3] -0.009 | [4] 0.012 | [5] 0.068

SMTN isoform 6 (UniProt P53814)
Chain of UniProt P53814 (P53814 whole entry, looked up): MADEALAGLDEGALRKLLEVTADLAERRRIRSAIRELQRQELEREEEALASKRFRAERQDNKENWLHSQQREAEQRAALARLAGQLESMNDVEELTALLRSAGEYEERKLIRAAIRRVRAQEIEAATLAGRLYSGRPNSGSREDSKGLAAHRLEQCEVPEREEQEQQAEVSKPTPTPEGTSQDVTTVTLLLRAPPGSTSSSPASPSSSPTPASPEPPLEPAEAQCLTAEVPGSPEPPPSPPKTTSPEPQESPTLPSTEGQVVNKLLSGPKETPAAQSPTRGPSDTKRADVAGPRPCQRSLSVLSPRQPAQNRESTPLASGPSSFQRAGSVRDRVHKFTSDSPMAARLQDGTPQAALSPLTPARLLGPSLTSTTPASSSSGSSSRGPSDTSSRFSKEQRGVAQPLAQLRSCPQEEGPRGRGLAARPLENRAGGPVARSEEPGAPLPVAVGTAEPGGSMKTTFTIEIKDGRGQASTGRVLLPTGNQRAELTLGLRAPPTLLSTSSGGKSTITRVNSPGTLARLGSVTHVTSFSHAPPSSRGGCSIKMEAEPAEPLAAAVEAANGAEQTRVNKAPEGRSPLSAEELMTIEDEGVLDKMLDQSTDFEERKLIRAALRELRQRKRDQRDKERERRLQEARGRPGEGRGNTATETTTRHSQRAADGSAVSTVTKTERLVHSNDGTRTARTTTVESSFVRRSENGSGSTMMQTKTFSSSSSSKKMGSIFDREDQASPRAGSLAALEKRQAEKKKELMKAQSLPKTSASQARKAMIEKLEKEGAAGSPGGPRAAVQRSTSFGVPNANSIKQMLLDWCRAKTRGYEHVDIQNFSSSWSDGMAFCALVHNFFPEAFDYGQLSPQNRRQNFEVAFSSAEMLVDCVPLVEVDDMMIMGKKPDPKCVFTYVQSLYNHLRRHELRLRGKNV
inactive: [1] 0.053 | [2] -0.011 | [3] -0.01 | [4] 0.01 | [5] 0.081

SNRPD3 (UniProt P62318)
inactive: [1] -0.02 | [2] -0.011 | [3] 0.022 | [4] -0.027 | [5] -0.118

SMAD2 (UniProt Q15796)
Chain of UniProt Q15796 (Q15796 whole entry, looked up): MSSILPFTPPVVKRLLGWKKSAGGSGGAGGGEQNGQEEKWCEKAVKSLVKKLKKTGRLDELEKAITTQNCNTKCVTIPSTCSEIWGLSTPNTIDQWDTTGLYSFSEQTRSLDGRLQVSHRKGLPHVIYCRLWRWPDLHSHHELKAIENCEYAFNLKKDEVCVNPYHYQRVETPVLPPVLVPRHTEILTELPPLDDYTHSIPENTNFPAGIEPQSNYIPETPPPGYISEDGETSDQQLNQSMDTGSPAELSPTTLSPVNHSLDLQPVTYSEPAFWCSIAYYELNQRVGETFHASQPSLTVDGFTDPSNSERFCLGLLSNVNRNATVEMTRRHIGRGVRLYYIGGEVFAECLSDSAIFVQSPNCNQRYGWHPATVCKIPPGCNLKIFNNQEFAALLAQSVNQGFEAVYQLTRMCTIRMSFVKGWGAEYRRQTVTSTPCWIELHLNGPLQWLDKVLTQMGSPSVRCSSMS
inactive: [1] -0.006 | [2] 0.024 | [3] -0.104 | [4] 0.023 | [5] 0

SMARCAD1 isoform 2 (UniProt Q9H4L7)
Chain of UniProt Q9H4L7 (Q9H4L7 whole entry, looked up): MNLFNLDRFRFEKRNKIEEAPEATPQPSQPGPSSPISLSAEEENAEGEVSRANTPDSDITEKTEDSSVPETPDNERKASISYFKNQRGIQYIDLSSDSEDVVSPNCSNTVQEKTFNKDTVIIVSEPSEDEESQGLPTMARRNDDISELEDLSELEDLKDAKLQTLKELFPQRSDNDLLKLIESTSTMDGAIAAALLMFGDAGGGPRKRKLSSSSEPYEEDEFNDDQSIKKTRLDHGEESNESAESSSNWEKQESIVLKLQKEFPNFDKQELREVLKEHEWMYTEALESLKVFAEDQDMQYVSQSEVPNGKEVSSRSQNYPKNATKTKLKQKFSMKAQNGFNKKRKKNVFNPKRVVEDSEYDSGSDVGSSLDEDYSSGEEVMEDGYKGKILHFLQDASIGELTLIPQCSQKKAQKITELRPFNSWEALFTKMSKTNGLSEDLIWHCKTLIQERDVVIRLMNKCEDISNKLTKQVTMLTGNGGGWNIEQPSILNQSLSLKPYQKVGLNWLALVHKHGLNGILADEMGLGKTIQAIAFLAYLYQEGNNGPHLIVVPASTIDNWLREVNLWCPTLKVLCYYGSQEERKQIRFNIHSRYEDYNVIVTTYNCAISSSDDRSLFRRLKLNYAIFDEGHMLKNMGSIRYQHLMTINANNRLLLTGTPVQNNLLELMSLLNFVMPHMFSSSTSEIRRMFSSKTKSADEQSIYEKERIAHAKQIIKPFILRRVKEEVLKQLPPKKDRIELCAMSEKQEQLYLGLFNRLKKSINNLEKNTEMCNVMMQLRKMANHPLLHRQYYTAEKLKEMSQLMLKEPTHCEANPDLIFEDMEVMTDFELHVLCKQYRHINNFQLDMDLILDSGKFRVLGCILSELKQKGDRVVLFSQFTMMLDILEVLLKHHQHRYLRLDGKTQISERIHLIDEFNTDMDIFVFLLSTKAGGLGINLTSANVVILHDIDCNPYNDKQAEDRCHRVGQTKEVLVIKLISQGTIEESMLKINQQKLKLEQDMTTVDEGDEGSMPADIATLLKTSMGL
inactive: [1] -0.006 | [2] -0.036 | [3] 0.014 | [4] 0.014 | [5] 0.035

SH3BGRL2 (UniProt Q9UJC5)
inactive: [1] 0.048 | [2] 0.085 | [3] -0.027 | [4] -0.001 | [5] 0.083

SLC38A1 (UniProt Q9H2H9)
Chain of UniProt Q9H2H9 (Q9H2H9 whole entry, looked up): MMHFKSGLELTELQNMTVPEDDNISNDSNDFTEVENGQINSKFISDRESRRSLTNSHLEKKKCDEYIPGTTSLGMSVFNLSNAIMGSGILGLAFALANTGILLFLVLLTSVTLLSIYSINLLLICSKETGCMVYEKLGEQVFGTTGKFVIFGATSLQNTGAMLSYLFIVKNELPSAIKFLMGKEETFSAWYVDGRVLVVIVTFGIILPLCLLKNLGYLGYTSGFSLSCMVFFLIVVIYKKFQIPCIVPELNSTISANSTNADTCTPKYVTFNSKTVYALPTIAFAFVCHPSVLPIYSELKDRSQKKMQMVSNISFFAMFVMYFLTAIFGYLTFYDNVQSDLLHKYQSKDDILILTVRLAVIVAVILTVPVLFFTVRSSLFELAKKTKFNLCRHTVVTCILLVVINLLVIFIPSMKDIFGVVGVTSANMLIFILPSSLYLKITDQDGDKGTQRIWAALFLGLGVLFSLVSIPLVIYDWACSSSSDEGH
inactive: [1] 0.055 | [2] -0.116 | [3] 0.06 | [4] -0.116 | [5] -0.128
